# Screens as filed in PubChem BioAssay.
# Only some compounds are listed: those with a hit (about 9.2% of all), similar ones and a draw of the others.
# ELG1 genotoxic = inducers of genotoxicity in HEK293T ELG1-luciferase cells | 330,000 tested, 1.3% active | HEK293T ELG1-luciferase reporter, luminescence, 16 h | Potency, µM (top dose mostly 46 µM), inactives show at the top dose activity change, positive = activation, hits mostly activators | AID 504466; further: % of control where 0% means no effect; nearly all actives have a fitted effect of over 60% in size
#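 Quantitative HTS format in 1536-well plates. HEK293T ELG1-luciferase reporter cells receive test compound and are incubated 16 hr at 37 °C, 5% CO2; ONE-Glo added, 30 min room temperature, then luminescence read.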
# ELG1 DNA repair = blocks ELG1-dependent DNA repair in HEK293T cells. HEK293T ELG1-luciferase reporter, luminescence, 16 h; DNA damage induced by 5-fluorouridine. Potency, µM (titrated, usually from 46.1 µM), inactives show at the top dose activity change, negative = inhibition, usual class: inhibitors. 330,000 tested, 2.3% active. AID 504467; further: on the % scale 0 is the no-effect control and ±100 the full control effect; nearly all actives have a fitted effect of over 55% in size
#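 Overnight (16 hr) co-exposure of 2,000 cells/well to 5-fluorouridine and compound at 37 °C preceded detection. Luciferase was quantified via ONE-Glo luminescence; loss of signal denotes inhibition.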
# FLuc counter = counter-screen for miR-21 project: firefly luciferase inhibitors or activators; P08659; purified FLuc, Km substrates, luminescence inhibition; Potency, µM (top dose mostly 57.5 µM), without a hit: top-dose activity change, negative = inhibition, most hits filed as inhibitors; 360,000 tested, 6.9% active;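 further: plate controls were vehicle for no effect and reference inhibitor for full effect; nearly all actives have a fitted effect of over 55% in size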
# Target sequence (P08659 whole entry, looked up): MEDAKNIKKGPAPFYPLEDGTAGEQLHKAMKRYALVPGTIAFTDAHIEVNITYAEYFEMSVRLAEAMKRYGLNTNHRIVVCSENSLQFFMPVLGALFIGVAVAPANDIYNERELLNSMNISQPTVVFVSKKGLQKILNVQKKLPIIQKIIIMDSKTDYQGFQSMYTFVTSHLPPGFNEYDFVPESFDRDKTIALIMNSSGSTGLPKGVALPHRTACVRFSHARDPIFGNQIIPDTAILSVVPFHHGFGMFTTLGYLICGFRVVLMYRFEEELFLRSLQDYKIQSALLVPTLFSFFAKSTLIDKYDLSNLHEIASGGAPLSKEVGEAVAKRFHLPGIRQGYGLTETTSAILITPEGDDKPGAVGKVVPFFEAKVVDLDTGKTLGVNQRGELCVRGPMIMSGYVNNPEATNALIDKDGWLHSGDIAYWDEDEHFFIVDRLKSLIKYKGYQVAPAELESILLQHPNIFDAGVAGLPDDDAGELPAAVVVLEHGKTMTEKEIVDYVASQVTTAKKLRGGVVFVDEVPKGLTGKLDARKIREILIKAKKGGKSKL
#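 Purified P. pyralis luciferase, 10 nM final, with Km-level 10 uM D-luciferin and 10 uM ATP in 50 mM Tris acetate pH 7.5, 10 mM Mg acetate, 0.01% Tween-20, 0.05% BSA; 6-point qHTS titration about 60 µM downward; luminescence read.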
# Rab9 promoter act = Rab9 promoter activation; Huh7 Rab9 promoter-luciferase reporter, luminescence, 24 h; Potency, µM (doses to about 9.22 µM), for the others: at the top dose activation, negative = inhibition, usual class: activators; 320,000 tested, 2.8% active; AID 485297; further: % of control where 0% means no effect; nearly all actives have a fitted effect of over 60% in size
#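 Using Huh7 cells stably transfected with Rab9 promoter–luciferase, compounds were incubated 24 h at 37 °C, 5% CO2; luciferase luminescence was read 10 min after reagent addition.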
# NPC1 promoter act = activators of NPC1 promoter. 320,000 tested, 2.4% active. Potency, µM (series often up to 9.22 µM), for the others: top-dose activation, most hits filed as activators. Huh7 NPC1 promoter luciferase reporter, 24 h. AID 485313; further: % of control where 0% means no effect; nearly all actives have a fitted effect of over 60% in size
#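 Luminescence from an NPC1 promoter-driven luciferase reporter in stably transfected Huh7 cells was measured after 24 h compound treatment at 37 °C, followed by 10 min ambient incubation with luciferase detection reagent.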
# SMN2 splice enh = SMN2 splice variant enhancement; HEK293 SMN2-luciferase splicing reporter, luminescence, 30-36 h; Potency, µM (highest dose often 46.1 µM), for the others: at the top dose activity change, positive = activation, actives largely listed as activators; 210,000 tested, 2.8% active; AID 1458; further: % of control where 0% means no effect; nearly all actives have a fitted effect of over 55% in size
#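 qHTS luciferase splicing reporter: luminescence rises when SMN2 exon 7 is included in transfected HEK293 cells. Compound exposure lasted 30-36 h at 37C, with 4.5 mM final sodium butyrate as control, followed by a ONE-Glo read.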
# An asterisk follows results filed as active; ? = inconclusive; . = no result shown. The call rests on the fitted dose curve; in most records, active means well fitted curve in the direction sought with a large enough effect; inconclusive means small, poorly fitted or top-dose-only effect, or another doubt; inactive means no such curve, though single readings can be large; an effect the other way counts as inactive or inconclusive. Potency means the concentration at half of the fitted maximal effect.
SMILES,ELG1 genotoxic,ELG1 DNA repair,FLuc counter,Rab9 promoter act,NPC1 promoter act,SMN2 splice enh
Cc1nc(N)sc1N=Nc1ccccc1C(F)(F)F,?,?,12µM*,2.8µM*,?,.
Cc1cc(Br)ccc1OCC(=O)NC1CCCC1,?,20%,?,-6%,-7%,.
Cc1ccc(S(=O)(=O)N2CCOCC2)cc1NC(=O)c1cc2c(s1)CCC2,-5%,23µM*,1%,-4%,-2%,-16%
Cc1sc2nc(C3CCCCC3)nc(SCC(=O)N3CC(=O)Nc4ccccc43)c2c1C,0%,-3%,0%,3%,0%,-14%
CCCCn1c(N)c(N(CC(C)C)C(=O)CSc2n[nH]c(-c3ccc(C)cc3)n2)c(=O)[nH]c1=O,4%,?,11µM*,0%,1%,.
COc1ccc(-c2[nH]ncc2CN2CCN(Cc3cccs3)CC2)cc1F,-11%,21µM*,-2%,0%,?,-18%
O=C(Nc1nccs1)c1cn2ccccc2n1,?,?,1.3µM*,0.11µM*,0.32µM*,.
Cn1cccc1C(=O)NCC1COc2ccccc2O1 (centres undefined),16%,?,2%,3.2µM*,?,.
O=C(N/N=C/c1cccs1)c1ccc2ncccc2c1,8%,?,?,4%,3%,15%
Cc1ccccc1N(C(=O)Cn1nnc(-c2cccs2)n1)C(C(=O)NCCC(C)C)c1ccco1 (centres undefined),-12%,-13%,6%,-4%,-9%,4%
Cn1c(CCN2CCN(c3ccccn3)CC2)nc2cc(NS(=O)(=O)c3ccccc3)ccc21,-10%,9.2µM*,-1%,-3%,-2%,.
CC(=O)Oc1ccc(-c2csc(Nc3ccc(Cl)cn3)n2)cc1,?,?,-19%,?,?,.
C/C(=N\NC(=O)c1cccc(N/N=C(\C)c2ccco2)c1)c1ccco1,12%,?,13µM*,?,16%,-4%
CCn1c(C(=O)N2CCc3ccccc3C2)cc2oc3ccccc3c21,-6%,?,?,0%,2%,-11%
CC(C)C(C(=O)O)N1CCS(=O)(=O)CC1 (centres undefined),0%,9%,-1%,-31%,-3%,16%
CC1Cc2nc(SCC(=O)N3CCCc4ccccc43)n(C)c(=O)c2S1 (centres undefined),-5%,23µM*,0%,-6%,-3%,-32%
CC(=O)c1c(C)[nH]c(C(=O)NCCC2=CCCCC2)c1C,9.2µM*,?,12µM*,?,3.5µM*,?
Nc1cc2c(cc1C(=O)c1cccc(Br)c1)OCCO2,2%,-10%,1%,-4%,-13%,.
CCOC(=O)CNC(=O)c1ccc(-c2nn(C)c(=O)c3ccccc23)cc1,.,.,3%,.,.,10%
c1ccc(-n2cc(CNCCc3cscn3)c(-c3ccc4c(c3)OCO4)n2)cc1,-3%,-15%,?,-9%,-4%,.
COCCNC(=O)C(=O)NCCN1CCNCC1,0%,9%,0%,-2%,-4%,3%
CCN(CC)c1ccc(/C=N/NC(=O)c2cnccn2)cc1,12µM*,?,12µM*,?,-9%,20µM*
CCOC(=O)c1ccc(Nc2nnc(C)c3ccccc23)cc1,3%,-10%,17µM*,10%,20%,.
c1ccc2sc(-c3ccc4c(c3)OCO4)nc2c1,0.58µM*,?,0.54µM*,0.32µM*,0.56µM*,7.1µM*
Nc1nc(-c2cc3ccccc3o2)cs1,?,?,4.3µM*,2µM*,2.2µM*,.
SMILES,ELG1 genotoxic,ELG1 DNA repair,FLuc counter,Rab9 promoter act,NPC1 promoter act,SMN2 splice enh
Cc1ccccc1COC(=O)c1nn(-c2ccccc2)nc1N,9%,-5%,?,1%,1%,10%
Fc1ccc(-c2ncc3ccccn23)cc1,7%,?,-15%,0%,0%,.
CC(C)c1ccc(C2N3CC4(C)CN2CC(c2ccccc2)(C3)C4=O)cc1 (centres undefined),.,.,-11%,.,.,1%
O=C(N[C@@H](Cc1ccccc1)C(=O)OCc1ccccc1)c1ccco1,1%,-6%,.,.,.,.
COC(=O)c1ccccc1NC(=O)c1ccc(COc2ccc3c(c2)CCC3)cc1,4%,?,?,9%,15%,-2%
COc1cccc(C(=O)NCCSc2c(C)[nH]c3ccccc23)c1OC,-12%,23µM*,1%,0%,-4%,.
Cc1ccsc1CN(C(=O)c1ccc(Br)cc1)C1CCS(=O)(=O)C1 (centres undefined),.,.,4%,.,.,-12%
COc1ccccc1N=Cc1c(C)[nH]n(-c2ccc(C)cc2C)c1=O,-4%,-17%,0%,-4%,-1%,.
CCCn1c(N)c(C(=O)COC(=O)c2cccc(S(=O)(=O)N3CCOCC3)c2)c(=O)[nH]c1=O,-3%,?,-2%,-1%,-1%,.
CCOc1ccc(NC(=O)Nc2cc(C)ccc2F)cc1,5.6µM*,?,2.4µM*,1.1µM*,3.2µM*,16µM*
S=C(NC1CCCCC1)c1ccc2c(c1)OCO2,12%,?,8.5µM*,25%,24%,19%
CCn1c(C)cc(/C=C2/SC(=S)N(CC(=O)O)C2=O)c1C,-9%,12%,2.7µM*,1%,5%,-13%
Cc1csc2c(=O)sc(NC(=O)c3ccco3)nc12,1%,4%,?,-1%,4%,.
O=C(N/N=C\C=C\c1ccc2c(c1)OCO2)c1cccnc1,4%,?,17µM*,3%,8%,-1%
COc1cccc(NC(=O)CSc2nc3c(sc4ccccc43)c(=O)n2CCCN2CCCC2)c1,1%,0%,2%,-1%,-2%,.
CCOC(=O)c1cccc(NC(=O)CCc2c(C)nc3cc(-c4ccc(Cl)cc4)nn3c2C)c1,.,.,12µM*,.,.,-21%
O=C(COc1ccc(Br)cc1Br)NC(=S)Nc1cccc(CO)c1,7.3µM*,?,3.8µM*,0.45µM*,0.35µM*,18µM*
CCOc1cc(C2Nc3cccc4cccc(c34)N2)ccc1O,-1%,-19%,13µM*,18%,19%,1%
O=C(CSc1ccccc1)NCCCc1ccccc1,8%,13%,-13%,-4%,0%,20%
COC(=O)c1sccc1NC(=O)CSc1nnnn1-c1ccccc1C,1%,18µM*,-19%,3%,-3%,-21%
N=C1CCCN1CC(=O)c1ccc(Br)cc1,14%,?,-1%,?,28%,?
O=C(NN=C1CCCC1)c1cc(-c2ccc(F)cc2)nc2ccccc12,7%,?,-20%,-8%,0%,1%
